Bioassay records as filed in PubChem BioAssay.
Shown are actives, neighbours in structure and some others; about 9.2% of the full set was active somewhere.
Rab9 prom act: activators of Rab9 promoter. 2.8% of 320,000 active. Potency, µM (titrated, usually from 9.22 µM), for inactives: top-dose activation, negative = inhibition, most hits filed as activators. Huh7 Rab9 promoter-luciferase reporter, luminescence, 24 h; note: % of control where 0% means no effect; nearly all actives have a fitted effect of over 60% in size
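Luminescence read-out: Huh7 cells stably expressing Rab9-luciferase, treated 24 h with compound at 37 °C, then lysed with luciferase reagent for 10 min at ambient before reading.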
ELG1 genotox: inducers of genotoxicity in HEK293T ELG1-luciferase cells | HEK293T ELG1-luciferase reporter, luminescence, 16 h | Potency, µM (titrated, usually from 46 µM), for the others: at the top dose activity change, positive = activation, usual class: activators | 1.3% of 330,000 active | AID 504466; note: % of control where 0% means no effect; nearly all actives have a fitted effect of over 60% in size
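Genotoxicity was scored as increased ELG1-luciferase reporter signal, measured by ONE-Glo luminescence (30 min, room temperature). Compound or vehicle exposure of the HEK293T reporter cells lasted 16 hr at 37°C.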
SMN2 splice up: enhancers of SMN2 splice variant expression; HEK293 SMN2-luciferase splicing reporter, luminescence, 30-36 h; Potency, µM (highest dose often 46.1 µM), for the others: at the highest dose activity change, positive = activation, usual class: activators; 2.8% of 210,000 active; note: % of control where 0% means no effect; nearly all actives have a fitted effect of over 55% in size
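qHTS luciferase splicing reporter: luminescence rises when SMN2 exon 7 is included in transfected HEK293 cells. Compound exposure lasted 30-36 h at 37C, with 4.5 mM final sodium butyrate as control, followed by a ONE-Glo read.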
FLuc counter: inhibits or activates purified firefly luciferase, miR-21 counter-screen | Potency, µM (top dose mostly 57.5 µM), for inactives: top-dose activity change, negative = inhibition, usual class: inhibitors | 6.9% of 360,000 active | purified FLuc, Km substrates, luminescence inhibition | AID 588342;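 note: plate controls were vehicle for no effect and reference inhibitor for full effect; nearly all actives have a fitted effect of over 55% in size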
Target sequence (P08659 whole entry, looked up): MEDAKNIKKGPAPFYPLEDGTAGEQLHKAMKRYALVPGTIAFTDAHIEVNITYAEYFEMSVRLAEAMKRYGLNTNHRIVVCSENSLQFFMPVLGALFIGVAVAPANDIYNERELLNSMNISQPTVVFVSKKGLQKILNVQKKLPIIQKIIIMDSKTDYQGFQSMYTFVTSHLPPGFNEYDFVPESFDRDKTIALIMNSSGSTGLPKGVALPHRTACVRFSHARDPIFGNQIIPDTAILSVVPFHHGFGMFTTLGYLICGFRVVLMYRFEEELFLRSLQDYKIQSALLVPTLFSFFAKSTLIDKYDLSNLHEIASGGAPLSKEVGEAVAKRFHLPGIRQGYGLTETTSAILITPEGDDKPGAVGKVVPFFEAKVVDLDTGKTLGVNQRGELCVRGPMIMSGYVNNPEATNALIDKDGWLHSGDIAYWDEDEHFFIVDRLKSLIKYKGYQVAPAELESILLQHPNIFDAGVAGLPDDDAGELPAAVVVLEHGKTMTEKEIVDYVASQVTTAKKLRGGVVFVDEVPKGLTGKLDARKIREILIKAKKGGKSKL
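Purified P. pyralis luciferase, 10 nM final, with Km-level 10 uM D-luciferin and 10 uM ATP in 50 mM Tris acetate pH 7.5, 10 mM Mg acetate, 0.01% Tween-20, 0.05% BSA; 6-point qHTS titration about 60 µM downward; luminescence read.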
NPC1 prom act: activators of NPC1 promoter; 2.4% of 320,000 active; Huh7 NPC1 promoter luciferase reporter, 24 h; AID 485313; Potency, µM (top dose mostly 9.22 µM), for inactives: top-dose activation, usual class: activators; note: % of control where 0% means no effect; nearly all actives have a fitted effect of over 60% in size
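Luciferase expression driven by the NPC1 promoter was measured in stably transfected Huh7 cells after a 24 h compound incubation, using a luciferase reagent and a luminescence read.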
ELG1 repair inh: ELG1-dependent DNA repair inhibition | HEK293T ELG1-luciferase reporter, luminescence, 16 h; DNA damage induced by 5-fluorouridine | Potency, µM (series often up to 46.1 µM), for inactives: at the highest dose activity change, negative = inhibition, hits mostly inhibitors | 2.3% of 330,000 active; note: % is set by controls: 0 for no effect and ±100 for the full control effect; nearly all actives have a fitted effect of over 55% in size
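Reporter activity after DNA damage by 5-fluorouridine is monitored. Compound-treated cells incubate 16 hr at 37 °C, then ONE-Glo is added for 30 min before luminescence reading.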
* hit, by the source's call; ? = inconclusive; . = no result given; ! = not confirmed by another sample; [ ] = dose if it differs, or a comment. Calls come from the whole dose curve; as a rule, active = well fitted curve in the direction sought with a large enough effect; inconclusive = small, poorly fitted or top-dose-only effect, or another doubt; inactive = no such curve, though single readings can be large; an effect the other way counts as inactive or inconclusive. Potency is the fitted concentration of half-maximal effect.

SMILES	Rab9 prom act	ELG1 genotox	SMN2 splice up	FLuc counter	NPC1 prom act	ELG1 repair inh
O=C(COc1ccc(Br)cc1)c1ccc2c(c1)CCCC2	12%	5%	-8%	?	16%	16%
COc1cc2nc(NCc3ccccc3Cl)n3nc(-c4cccnc4)nc3c2cc1OC	.	.	-1%	-3%	.	.
Cc1ccc(SCC(=O)NC(=O)NCc2ccccc2)c(C)c1	-1%	1%	2%	4%	0%	3%
COc1ccc(OCc2cc(C(=O)N(Cc3nccn3C)C(C)C)no2)c2ccccc12	3.2µM*	13%	.	13µM*	?	?
CCn1c(C)cc(/C=C2/SC(=S)N(CC(=O)O)C2=O)c1C	1%	-9%	-13%	2.7µM*	5%	12%
CC(=C/c1ccco1)/C=N/NC(=O)c1ccncc1	20%	1%	.	17µM*	11%	-68%
COCCn1c(-c2ccc(Br)cc2)csc1=Nc1cccnc1	-12%	-8%	-38%	-9%	-13%	12µM*
Cc1ccc2[nH]c(O)c(N=O)c2c1	1%	6%	.	-14%	7%	10%
COc1ccc(C2=NC(c3ccccc3)=Nc3ccc(C)cc3N2)cc1	.	.	12%	?	.	.
CC(C)OC(=O)CSc1ncnc2c1cnn2-c1ccccc1	20%	27%	-14%	8.5µM*	2%	19%
Cc1cnc(NC(=O)C2CCCO2)s1 (stereo not given)	14%	-1%	-3%	2%	-7%	10%
Cc1ccc(/C=N/NC(=O)c2ccccn2)s1	0.5µM*	?	4µM*	?	1.3µM*	?
COC1=CC(=O)c2ccccc2C1=O	.	-9%	.	.	.	18µM*
O=C(COC(=O)c1cccnc1Cl)c1cccc(Cl)c1	17%	11%	-4%	13µM*	2%	?
Cc1ccc(NC(=O)C2=C(O)c3sccc3N(C)S2(=O)=O)cc1	19%	5%	?	8.5µM*	6%	?
Cc1ccc(C(=O)O)cc1NC(=O)CSc1nnc(-c2ccccc2F)n1C1CCCCC1	.	1%	.	.	.	9%
COC(=O)CSc1nc2ccc(C)cc2[nH]1	0%	1%	-2%	?	-1%	21%
Cc1ccsc1C(=O)OCc1cc(=O)n2ccsc2n1	1.4µM*	?	.	11µM*	2.5µM*	?
CCOC(=O)c1c(S(=O)(=O)N2CCC(C(=O)NCc3cccc(C)c3)CC2)c(C)n(C)c1C	.	.	.	-8%	.	.
COc1ccc(-c2nsc(NC(=O)c3cccc(OC)c3)n2)cc1	.	.	-36%	11µM*	.	.
O=c1c(=Nc2ccccc2O)c(=O)c2ccccc12	3.5µM*	?	11µM*	-19%	?	?
Cc1c(C(=O)Nc2ccccc2F)sc2nc3n(c(=O)c12)CCC3	2.5µM*	?	.	19µM*!	2.8µM*	?
O=c1[nH]c2ccc(F)cc2[nH]c1=O	0%	0%	2%	-1%	-4%	3%
Clc1ccc2c(c1)[C@H]1OCC[C@H]1[C@@H](c1ccco1)N2	?	?	22µM*	4.8µM*	?	?
CS(=O)(=O)c1ccc(C(=O)Nc2ccc(N3CCCCC3)cc2)c(Cl)c1	-3%	15%	4%	-6%	-4%	?
CN(C)c1ccc(C(=S)NCc2ccco2)cc1	0.45µM*	0.46µM*	-15%	13µM*	?	?
O=S(=O)(Nc1cccc(S(=O)(=O)N2CCCCC2)c1)c1ccc(Cl)s1	.	-3%	.	.	.	-15%
CCOc1ccccc1-n1nnnc1SCC(=O)NC(=O)Nc1ccc2c(c1)OCCO2	1%	-1%	-15%	-16%	1%	?
CCOc1ccccc1NC(=O)Cn1nc2c3cc(F)ccc3n(Cc3cccc(C)c3)cc-2c1=O	.	.	.	-4%	.	.
COc1ccc(Oc2ccc(N/C=C3/CCCC3=O)cc2)cc1	13%	1%	-10%[1.84 µM]	0%	-2%	2%
